From PubChem
TRHR ag: TRH receptor (human) agonism; P34981; TRHR cells, calcium flux fluo-8, FDSS agonist mode; activation, % at 2 µM; 0.18% of 360,000 active; AID 493084; note: 0% is about no effect
Target sequence (P34981 whole entry, looked up): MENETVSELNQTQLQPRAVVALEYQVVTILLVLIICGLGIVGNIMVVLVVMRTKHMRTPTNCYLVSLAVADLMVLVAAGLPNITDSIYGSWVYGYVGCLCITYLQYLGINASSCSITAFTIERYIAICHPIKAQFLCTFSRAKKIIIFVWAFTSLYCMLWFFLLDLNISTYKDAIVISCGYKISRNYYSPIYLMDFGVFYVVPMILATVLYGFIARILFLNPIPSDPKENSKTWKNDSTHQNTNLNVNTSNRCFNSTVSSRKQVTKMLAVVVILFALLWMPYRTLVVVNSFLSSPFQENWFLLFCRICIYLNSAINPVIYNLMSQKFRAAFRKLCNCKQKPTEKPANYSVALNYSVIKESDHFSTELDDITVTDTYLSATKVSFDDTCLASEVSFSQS
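Fluo-8-loaded TRHR cells; 10 s baseline, compound added, kinetic Ca2+ fluorescence read 1/s, agonist mode.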
D1 PAM: human D1 dopamine receptor positive modulation. 0.036% of 360,000 active. AID 504651. P21728. HEK293 TREx D1 cells, calcium flux, dopamine EC20 potentiation. potentiation, % at 10 µM; in the data active = potentiation above about 30%; note: 0% is about no effect
TRHR PAM: allosterically enhances the human TRH receptor; P34981; TRHR cells, fluo-8 calcium fluorescence, EC20 TRH enhancement; enhancement, % at 2 µM; 0.66% of 360,000 active; in the data active = enhancement above about 30%; note: 0% is about no effect
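Enhancer read-out: after compound pinning and an initial kinetic agonist-mode read, an EC20 of TRH (10 nM final) was injected and fluo-8 calcium signal (Ex 480/Em 530) followed at 1 s/cycle for 100 cycles in TRHR-expressing cells.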
D1 antagonist: human D1 dopamine receptor antagonism; HEK293 TREx D1 cells, calcium flux, dopamine EC80; active compounds read low; activity change, negative = inhibition, % at 10 µM; 3.2% of 360,000 active; AID 504652; in the data active = activity change below about -30%; note: % is set by controls: 0 for no effect and ±100 for the full control effect
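Calcium flux readout: force-coupled, inducible Hek293 Trex D1 line, cells induced overnight at 30 C with tetracycline, dye-loaded 30–90 min at RT. Antagonism scored against EC80 dopamine challenge given 180 s after compound.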
D1 agonist: activates the human D1 dopamine receptor | P21728 | HEK293 T-REx D1 cells, calcium flux, agonist mode | activation, % at 2 µM | 1% of 360,000 active; note: 0% is about no effect
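Inducible HEK293 T-REx D1 cells, force-coupled to calcium signalling, were plated at 4000 cells/well with tetracycline and held overnight at 30 C. After no-wash calcium dye loading, compound-evoked calcium rise over 180 s flagged agonists.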
An asterisk follows results filed as active; x = no result shown; ! = not active in a repeat. Hits are enriched below; roughly 4.7% of the tested compounds scored in any of these assays. Cut-off read from the data, not from the text of the source, unless noted: active = activation above about 30%; inactive = the rest.

SMILES	TRHR ag	D1 PAM	TRHR PAM	D1 antagonist	D1 agonist
COc1ccc(OC)c(CNS(=O)(=O)c2cc(-c3onc(C)c3C)ccc2C)c1	0	-7	1	-38*	2
Cc1ccccc1OCC(=O)Nc1ccncc1	-1	-4	2	-18	12
CCCCN1C(=O)c2[nH]nc(-c3ccccc3O)c2C1c1cc(Br)c(O)c(OC)c1 (stereo unspecified)	0	-2	-4	-15	0
COc1ccccc1NC(=O)C(=O)N/N=C(\C)CC(=O)Nc1ccccn1	-1	-6	-8	-35*	1
CCC(C(=O)Nc1ccc(C(=O)Nc2ccccc2C(=O)O)cc1)c1ccccc1 (stereo unspecified)	0	-5	-4	-65*	2
Cc1cc(NC(=O)CSc2nnc(NC(=O)C3CC(=O)N(c4ccccc4)C3)s2)no1 (stereo unspecified)	0	-8	-3	-46*	3
CCC(=O)N1CCc2cc(S(=O)(=O)CCC(=O)Nc3cc(Cl)ccc3OC)ccc21	-1	2	1	-8	-2
Cc1cc(C)n(CCOc2ccc(Br)cc2)n1	-1	-3	-3	-4	3
Cc1ccc(C)c(S(=O)(=O)c2cn(C)c3cc(N4CCCCC4C)c(F)cc3c2=O)c1 (stereo unspecified)	0	2	37*	11	3
Cc1ccc(SCC(=O)OCC(=O)N(C)CC(=O)Nc2ccc(F)cc2)cc1C	0	8	35*	62	53*
CC(=O)c1ccc(NC(=O)COc2ccccc2C(=O)Nc2ccccc2)cc1	1	-11	-2	-61*	7
Cc1ccccc1C(=O)c1cccn1CC(=O)NC(C)CCc1ccccc1 (stereo unspecified)	0	-1	0	-10	5
ClCC1NCC(c2ccccc2Cl)c2c1[nH]c1ccccc21 (stereo unspecified)	2	-1	0	14	4
O=C1CC(NNC(=O)c2ccc(Br)cc2)C(=O)N1 (stereo unspecified)	1	-4	-5	-19	3
Cc1ccc(OCCn2c(COc3ccc(Cl)cc3)nc3ccccc32)cc1	5	-6	9	-18	47*
COc1ccc(OCC(=O)N2CCC(c3nc4ccccc4s3)CC2)cc1	0	-1	-1	-11	5
Cn1cc(C(=O)NCc2ccc(Cl)cc2)c(=O)c2cc(S(=O)(=O)N3CCCCCC3)ccc21	0	1	-4	4	9
CCOC(CNC(=O)c1ccc(N2CCc3ccccc32)c([N+](=O)[O-])c1)OCC	0	-9	-8	-37*	12
Cc1nc2n(c(=O)c1CCN1CCC(c3noc4cc(F)ccc34)CC1)CCCC2	-1	x	-2	-75*	x
CC(C)C(=O)Nc1nnc(S(=O)(=O)N2CCCCCC2)s1	1	-1	7	-32*!	0
N#Cc1nc(Nc2ccc(C(F)(F)F)cc2)nc(NC2CCCC2)n1	0	-6	-1	-10	8
CCOC(=O)c1c(C)n(-c2ccc(C)cc2)c2ccc(O)c(CN(C)C)c12	0	-11	2	-24	34*
NS(=O)(=O)c1ccc(NC(=O)Nc2cccc(Cl)c2)cc1	-4	-10	3	-32*	1
COc1ccc(NC(=O)c2cccc(NC(=O)c3ccccc3)c2)cc1	-2	-3	6	-18	7
CCN(CC)CCNC(=O)c1c(C)oc2ncnc(N3CCOCC3)c12	2	-8	-6	-10	1
CCOc1ccc(C2N(c3ccc(Cl)cc3)C(=O)C3CCCN32)cc1OC (stereo unspecified)	1	-4	-1	-42*	2
C=C(C)c1cccc(C(C)(C)NC(=O)Nc2ccc(C)cn2)c1	2	-3	-8	14	30*
COc1ccc(N(CC(=O)Nc2nccs2)S(=O)(=O)c2c(C)nn(C)c2C)cc1	0	-1	1	-55*	0
CCN(CC)C(=O)Cn1c(=O)n(-c2ccc(Cl)cc2)c(=O)c2c3c(sc21)CCC3	-2	2	1	-16	-3
Cc1ccc(CNc2ncnc3onc(-c4ccc(F)cc4)c23)cc1	-1	-5	3	-24	32*
